The text below walks through data of article PMC12431657, “Discovery and mechanistic insights of dibenzoylmethane as a broad spectrum inhibitor of coronavirus” (PLOS Pathogens, 2025).

Where a name gives a salt, the structure may show the parent alone. Read-outs that look alike come from different tables or passages of the source. Hit rate of the full screen: of about 3,300 compounds, about 95 (3%) showed an effect of 50% or more. This is one part of a sample in which strong results are shown more often than they occur.

In the assay the test system is HCoV-229E. Also on record: species or system Huh-7; HTS, protection from HCoV-229E induced cell death, luminescent cell viability (CellCounting-Lite 2.0), inhibition rate. To be noted: 24 h post infection, 1 h compound pre-incubation, 10 µM, inhibitor.

As for `N[C@H](CC(=O)O)C(=O)O` [(-)-Aspartic acid], the “229E Inhibition rate” value is 9.6%.

In the case of `Cc1c(N)nc([C@H](CC(N)=O)NC[C@H](N)C(N)=O)nc1C(=O)N[C@H](C(=O)N[C@H](C)[C@@H](O)[C@H](C)C(=O)N[C@H](C(=O)NCCc1nc(-c2nc(C(=O)NCCC[S+](C)C)cs2)cs1)[C@@H](C)O)[C@@H](O[C@@H]1O[C@@H](CO)[C@@H](O)[C@H](O)[C@@H]1O[C@H]1O[C@H](CO)[C@@H](O)[C@H](OC(N)=O)[C@@H]1O)c1cnc[nH]1` [Bleomycin (sulfate)], the “229E Inhibition rate” value turned out to be 12.9%.

As for `CC(C)=CCC[C@H](C)CC=O` [(S)-(-)-Citronellal], the “229E Inhibition rate” value is on record as 6.7%.

Regarding `C[C@@H]1CC[C@@]2(OC1)O[C@H]1C[C@H]3[C@@H]4CC=C5C[C@@H](O)C[C@@H](O[C@@H]6O[C@H](C)[C@H](O)[C@H](O[C@@H]7OC[C@@H](O)[C@H](O)[C@H]7O)[C@H]6O[C@@H]6O[C@H](CO)[C@@H](O)[C@H](O)[C@H]6O)[C@]5(C)[C@H]4CC[C@]3(C)[C@H]1[C@@H]2C` [Saponin C, from Liriope muscari], the “229E Inhibition rate” value is listed as 0%.

Take `C[C@@H]1CC[C@@]2(OC1)O[C@H]1C[C@H]3[C@@H]4CC=C5C[C@@H](O)C[C@@H](O[C@@H]6O[C@H](C)[C@H](O)[C@H](O[C@@H]7OC[C@@H](O)[C@H](O)[C@H]7O)[C@H]6O[C@@H]6O[C@@H](C)[C@H](O)[C@@H](O)[C@H]6O)[C@]5(C)[C@H]4CC[C@]3(C)[C@H]1[C@@H]2C` [Ophiopogonin D]: the “229E Inhibition rate” value (229E Inhibition rate, 24 h) is 50.3%.

`C[C@@H]1CC[C@@]2(OC1)O[C@H]1C[C@H]3[C@@H]4CC=C5C[C@@H](O)C[C@@H](O[C@@H]6O[C@H](C)[C@H](O)[C@H](O[C@@H]7OC[C@@H](O)[C@H](O)[C@H]7O)[C@H]6O[C@@H]6O[C@@H](C)[C@H](O)[C@@H](O)[C@H]6O)[C@]5(C)[C@H]4CC[C@]3(C)[C@H]1[C@@H]2C` [Ophiopogonin D']: the “229E Inhibition rate” value (229E Inhibition rate, 24 h) is reported as 6.6%.

`CCC(C)(O)C(=O)O` (stereo not shown) [2-Hydroxy-2-methylbutanoic acid]: the “229E Inhibition rate” value is on record as 0%.

Consider `COc1cc(O)c2c(=O)c(O[C@@H]3O[C@H](CO[C@@H]4O[C@@H](C)[C@H](O)[C@@H](O)[C@H]4O)[C@@H](O)[C@H](O)[C@H]3O)c(-c3ccc(OC)c(O)c3)oc2c1` [Ombuoside], for which the “229E Inhibition rate” value is 41.9%.

With `C[C@@H]1O[C@@H](OC[C@H]2O[C@@H](Oc3c(-c4ccc(OCCO)c(OCCO)c4)oc4cc(OCCO)cc(O)c4c3=O)[C@H](O)[C@@H](O)[C@@H]2O)[C@H](O)[C@H](O)[C@H]1O` [Troxerutin], the “229E Inhibition rate” value is 50.2%.

`C[C@@H]1O[C@@H](OC[C@H]2O[C@@H](Oc3c(-c4ccc(O)cc4)oc4cc(O[C@@H]5O[C@@H](C)[C@H](O)[C@@H](O)[C@H]5O)cc(O)c4c3=O)[C@H](O)[C@@H](O)[C@H]2O)[C@H](O)[C@H](O)[C@H]1O` [Robinin]: the “229E Inhibition rate” value was 8.6%.

For `O=C1CCNC(=O)N1` [Dihydrouracil], the “229E Inhibition rate” value is reported as 0%.

As to `COc1c(O)cc2oc3cc4c(c(O)c3c(=O)c2c1CC=C(C)C)CCC(C)(C)O4` [3-Isomangostin], the “229E Inhibition rate” value was determined as 11.6%.

`N[C@H](CS)C(=O)O` [D-Cysteine]: the “229E Inhibition rate” value was determined as 6.6%.

Regarding `O=C(O)[C@@H](O)[C@H](O)[C@H](O)[C@@H](O)C(=O)O` [Mucic acid], the “229E Inhibition rate” value stood at 0%.

On to `O=C[C@H](O)[C@@H](O)[C@@H](O)[C@H](O)C(=O)O` [D-Galacturonic acid (hydrate)], for which the “229E Inhibition rate” value is 6.7%.

On to `O=C[C@H](O)[C@@H](O)[C@H](O)[C@H](O)C(=O)O` [D-Glucuronic acid], for which the “229E Inhibition rate” value is 57.5%.

Consider `CC(C)=CCc1c(O)cc2c(c1O)C(=O)C[C@@H](c1ccc(O)cc1)O2` [(2S)-6-Prenylnaringenin], for which the “229E Inhibition rate” value is 22.5%.

In the case of `CC[C@]12C=CCN3CC[C@]4(C(=C(C(=O)OC)C1)Nc1ccccc14)[C@@H]32` [Tabersonine], the “229E Inhibition rate” value is reported as 0%.

Regarding `O=C(O)CCC(=O)OC[C@@H](NC(=O)C(Cl)Cl)[C@H](O)c1ccc([N+](=O)[O-])cc1` [Chloramphenicol succinate (sodium)], the “229E Inhibition rate” value stood at 54%.

Turning to `COC(=O)[C@]1(O)C[C@@H](O)[C@@H](O)[C@H](OC(=O)/C=C/c2ccc(O)c(O)c2)C1` [3-O-Caffeoylquinic acid methyl ester], the “229E Inhibition rate” value is 24.2%.

Consider `COc1cc(C(=O)O)cc(OC)c1OC` [3,4,5-Trimethoxybenzoic acid], for which the “229E Inhibition rate” value was 11.2%.

For `COc1cc(CCC(=O)O)ccc1O` [Dihydroferulic acid], the “229E Inhibition rate” value is 28.8%.

Consider `COc1cc(CCC(=O)O)cc(OC)c1OC` [3-(3,4,5-Trimethoxyphenyl)propanoic acid], for which the “229E Inhibition rate” value was 55.1%.

Turning to `C[C@H](CCC(=O)O)[C@H]1CC[C@H]2[C@@H]3[C@H](O)C[C@@H]4CC(=O)CC[C@]4(C)[C@H]3C[C@H](O)[C@]12C` [3-Oxocholic acid], the “229E Inhibition rate” value was determined as 4.2%.

`CC[C@H](CC[C@@H](C)[C@H]1CC[C@H]2[C@@H]3CC[C@H]4C[C@@H](O)CC[C@]4(C)[C@H]3CC[C@]12C)C(C)C` [Stigmastanol]: the “229E Inhibition rate” value stood at 12.4%.

Regarding `COc1cc2oc(-c3ccc(O)cc3)cc(=O)c2c(O)c1[C@@H]1O[C@H](CO)[C@@H](O)[C@H](O)[C@H]1O[C@@H]1O[C@H](CO)[C@@H](O)[C@H](O)[C@H]1O` [Spinosin], the “229E Inhibition rate” value was found to be 16.9%.

Turning to `O=c1cc(-c2ccc(O)cc2)oc2c([C@@H]3O[C@H](CO)[C@@H](O[C@@H]4O[C@H](CO)[C@@H](O)[C@H](O)[C@H]4O)[C@H](O)[C@H]3O)c(O)cc(O)c12` [4”-O-Glucosylvitexin], the “229E Inhibition rate” value stood at 19%.

In the case of `O=c1cc(-c2ccc(O)c(O)c2)oc2c([C@@H]3O[C@H](CO)[C@@H](O)[C@H](O)[C@H]3O[C@H]3O[C@@H](CO)[C@@H](O)[C@@H](O)[C@@H]3O)c(O)cc(O)c12` [2"-O-beta-L-galactopyranosylorientin], the “229E Inhibition rate” value came to 6.8%.

Regarding `O=c1cc(-c2ccc(O)c(O)c2)oc2c([C@@H]3O[C@H](CO)[C@@H](O)[C@H](O)[C@H]3O)c(O)cc(O)c12` [Orientin], the “229E Inhibition rate” value stood at 55%.

Turning to `O=c1cc(-c2ccc(O)c(O)c2)oc2cc(O[C@@H]3O[C@H](CO)[C@@H](O)[C@H](O)[C@H]3O)c(O)c(O)c12` [6-Hydroxyluteolin 7-glucoside], the “229E Inhibition rate” value is 5.1%.

Turning to `O=c1cc(-c2ccc(O)cc2)oc2cc(O)c([C@@H]3O[C@H](CO)[C@@H](O)[C@H](O)[C@H]3O)c(O)c12` [Isovitexin], the “229E Inhibition rate” value is on record as 21%.

With `O=c1cc(-c2ccc(O)c(O)c2)oc2cc(O)c([C@@H]3O[C@H](CO)[C@@H](O)[C@H](O)[C@H]3O)c(O)c12` [Isoorientin], the “229E Inhibition rate” value came out at 51.3%.

Take `O=c1cc(-c2ccc(O)cc2)oc2cc(O)c([C@@H]3O[C@H](CO)[C@@H](O)[C@H](O)[C@H]3O[C@@H]3O[C@H](CO)[C@@H](O)[C@H](O)[C@H]3O)c(O)c12` [Meloside A]: the “229E Inhibition rate” value turned out to be 56.2%.

Regarding `O=c1cc(-c2ccc(O)cc2)oc2cc(O)c([C@@H]3O[C@H](CO)[C@@H](O)[C@H](O)[C@H]3O[C@@H]3OC[C@H](O)[C@H](O)[C@H]3O)c(O)c12` [Isovitexin 2''-O-arabinoside], the “229E Inhibition rate” value turned out to be 22.1%.

As for `O=C(O)[C@H](O)[C@@H](O)C(=O)O` [L-Tartaric acid], under “229E Inhibition rate, 24 h”, the “229E Inhibition rate” value was 17.2%.

Regarding `CCOC(=O)CC(C)O` (stereo not shown) [Ethyl 3-hydroxybutyrate], the “229E Inhibition rate” value turned out to be 11.8%.

Regarding `CN1c2ccccc2C(=O)N2CCc3c([nH]c4ccccc34)C21` (racemic) [(±)-Evodiamine], the “229E Inhibition rate” value was determined as 18.7%.

As to `CCCCC/C=C/C=C/C(=O)NCC(C)C` [Pellitorine], the “229E Inhibition rate” value was 14.2%.

On to `O=C(O)c1ccncc1` [Isonicotinic acid], for which the “229E Inhibition rate” value was found to be 55%.

With `O=C(O)c1ccc(C(=O)O)cc1` [Terephthalic acid], the “229E Inhibition rate” value came out at 10.1%.

For `O=C(O)c1ccccc1` [Benzoic acid], the “229E Inhibition rate” value stood at 11.6%.

As to `O=C(O)c1c(O)cccc1O` [2,6-Dihydroxybenzoic acid], the “229E Inhibition rate” value is 10.3%.

Regarding `C=C(CO)C(=O)O[C@H]1CC(=C)[C@@H]2C[C@H](O)C(=C)[C@@H]2[C@H]2OC(=O)C(=C)[C@@H]21` [Cynaropicrin], the “229E Inhibition rate” value is listed as 8.5%.

For `Cc1ccccc1C(=O)O` [o-Toluic acid], the “229E Inhibition rate” value is 0%.

On to `Cc1ccccc1C(=O)NCC(=O)O` [2-(2-Methylbenzamido)acetic acid], for which the “229E Inhibition rate” value is reported as 54.8%.

For `O=C(O)CNC(=O)c1ccccc1` [Hippuric acid], the “229E Inhibition rate” value was 8.9%.

Turning to `CCOC(=O)/C=C/c1ccc(O)cc1` [p-Coumaric Acid Ethyl Ester], the “229E Inhibition rate” value stood at 23%.

For the molecule `O=C1Cc2ccccc2N1` [Oxindole], the “229E Inhibition rate” value was 15.9%.

`O=C1C=CC[C@@H]2[C@H]3CCCN4CCC[C@@H](CN12)[C@@H]34` [Sophocarpine (monohydrate)]: the “229E Inhibition rate” value (229E Inhibition rate, 24 h) is recorded as 23.9%.

As to `COc1ccc(C2COc3cc(O)ccc3C2)c(O)c1OC` (stereo not shown) [Isomucronulatol], the “229E Inhibition rate” value came out at 9.8%.

Turning to `COc1ccc(C(=O)O)cc1` [p-Anisic acid], the “229E Inhibition rate” value was determined as 5.8%.

Turning to `Oc1cc(O)c2c(c1)O[C@@H](c1cc(O)c(O)c(O)c1)[C@H](O)C2` [(-)-Gallocatechin], the “229E Inhibition rate” value was 16.1%.

For `Oc1cc(O)c2c(c1)O[C@H](c1cc(O)c(O)c(O)c1)[C@@H](O)C2` [(+)-Gallocatechin], the “229E Inhibition rate” value amounted to 54.1%.

Turning to `Oc1cc(O)c2c(c1)O[C@H](c1cc(O)c(O)c(O)c1)[C@H](O)C2` [(-)-Epigallocatechin], the “229E Inhibition rate” value is on record as 10.4%.

Turning to `O=C(O)CC(O)(CC(=O)O)C(=O)O` [Sodium citrate (dihydrate)], where the note is “229E Inhibition rate, 24 h”, the “229E Inhibition rate” value is 0%.
